Measured values from the supplement of paper PMC8728848.
The sample as a whole holds a higher share of the strongest signals than the screen did.

Experiments:
Assay in all cases: glycan array binding signal (z-score within array); higher = stronger binding
Conditions in all cases: glycan notation: IUPAC condensed, linker removed
[1] = biological target: Fuc(a1-2)Gal(b1-3)GlcNAc(b1-3)[Gal(b1-4)GlcNAc(b1-6)]Gal(b1-4)Glc
Procedure, shortened: (§1)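 The binding signal is a Z-score computed within each array. Data were drawn from 3228 arrays in the Consortium for Functional Glycomics database, restricted to those with a known protein sequence. Scores were averaged over arrays of the same protein sequence at different concentrations or buffers, and over linkers, and negative values can be taken as non-binding.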

[2] = biological target: Fuc(a1-2)Gal(b1-3)GlcNAc(b1-3)[Neu5Ac(a2-6)Gal(b1-4)GlcNAc(b1-6)]Gal(b1-4)Glc
Procedure, shortened: as §1

Fuc(a1-2)Gal(b1-4)Glc = biological target: Fuc(a1-2)Gal(b1-4)Glc
Procedure, shortened: as §1

[3] = biological target: Fuc(a1-2)Gal(b1-4)GlcNAc6S
Procedure, shortened: as §1

[4] = biological target: Fuc(a1-2)[Gal(a1-3)]Gal(b1-4)GlcNAc(b1-3)[Fuc(a1-2)[Gal(a1-3)]Gal(b1-4)GlcNAc(b1-6)]GalNAc
Procedure, shortened: as §1

[5] = biological target: Fuc(a1-2)[Gal(a1-3)]Gal(b1-4)[Fuc(a1-3)]GlcNAc
Procedure, shortened: as §1

[6] = biological target: Fuc(a1-2)[GalNAc(a1-4)]Gal(b1-4)GlcNAc
Procedure, shortened: as §1

Fuc(a1-4)GlcNAc = biological target: Fuc(a1-4)GlcNAc
Procedure, shortened: as §1

Gal(b1-3)Gal = biological target: Gal(b1-3)Gal
Procedure, shortened: as §1

[7] = biological target: Gal(b1-3)GlcNAc(b1-3)Gal(b1-4)GlcNAc(b1-2)Man(a1-3)[Gal(b1-3)GlcNAc(b1-3)Gal(b1-4)GlcNAc(b1-2)Man(a1-6)]Man(b1-4)GlcNAc(b1-4)GlcNAc
Procedure, shortened: as §1

[8] = biological target: Gal(b1-3)GlcNAc(b1-3)Gal(b1-4)GlcNAc(b1-2)[Gal(b1-3)GlcNAc(b1-3)Gal(b1-4)GlcNAc(b1-6)]Man(a1-6)[Gal(b1-3)GlcNAc(b1-3)Gal(b1-4)GlcNAc(b1-2)Man(a1-3)]Man(b1-4)GlcNAc(b1-4)[Fuc(a1-6)]GlcNAc
Procedure, shortened: as §1

[9] = biological target: Gal(b1-3)[Fuc(a1-4)]GlcNAc
Procedure, shortened: as §1

Gal(b1-4)Glc6S = biological target: Gal(b1-4)Glc6S
Procedure, shortened: as §1

[10] = biological target: Gal(b1-4)GlcNAc(b1-2)[Gal(b1-4)GlcNAc(b1-4)]Man(a1-3)[Gal(b1-4)GlcNAc(b1-2)Man(a1-6)]Man(b1-4)GlcNAc(b1-4)GlcNAc
Procedure, shortened: as §1

[11] = biological target: Gal(b1-4)GlcNAc(b1-2)[Gal(b1-4)GlcNAc(b1-4)]Man(a1-3)[GlcNAc(b1-4)][Gal(b1-4)GlcNAc(b1-2)[Gal(b1-4)GlcNAc(b1-6)]Man(a1-6)]Man(b1-4)GlcNAc(b1-4)GlcNAc
Procedure, shortened: as §1

[12] = biological target: Gal(b1-4)GlcNAc(b1-3)Gal(b1-4)GlcNAc(b1-3)Gal(b1-4)GlcNAc(b1-2)Man(a1-3)[Gal(b1-4)GlcNAc(b1-3)Gal(b1-4)GlcNAc(b1-3)Gal(b1-4)GlcNAc(b1-2)Man(a1-6)]Man(b1-4)GlcNAc(b1-4)[Fuc(a1-6)]GlcNAc
Procedure, shortened: as §1

[13] = biological target: Gal(b1-4)GlcNAc(b1-3)GalNAc
Procedure, shortened: as §1

[14] = biological target: Gal(b1-4)GlcNAc(b1-3)[Fuc(a1-3)GlcNAc(b1-6)]Gal(b1-4)Glc
Procedure, shortened: as §1

[15] = biological target: GlcNAc(b1-3)Gal(b1-4)GlcNAc(b1-3)[GlcNAc(b1-3)Gal(b1-4)GlcNAc(b1-3)]GalNAc
Procedure, shortened: as §1

[16] = biological target: GlcNAc(b1-3)Gal(b1-4)GlcNAc(b1-6)[Gal(b1-3)]GalNAc
Procedure, shortened: as §1

[17] = biological target: GlcNAc(b1-3)[GlcNAc(b1-4)][GlcNAc(b1-6)]GlcNAc
Procedure, shortened: as §1

[18] = biological target: GlcNAc(b1-4)[GlcNAc(b1-6)]GalNAc
Procedure, shortened: as §1

[19] = biological target: Kdn(a2-3)Gal(b1-4)[Fuc(a1-3)]GlcNAc
Procedure, shortened: as §1

[20] = biological target: Man(a1-2)Man(a1-2)Man(a1-3)Man
Procedure, shortened: as §1

[21] = biological target: Man(a1-2)Man(a1-2)Man(a1-6)[Man(a1-3)]Man
Procedure, shortened: as §1

Man(a1-2)Man(a1-3)Man = biological target: Man(a1-2)Man(a1-3)Man
Procedure, shortened: as §1

[22] = biological target: Man(a1-2)Man(a1-3)[Man(a1-2)Man(a1-6)]Man
Procedure, shortened: as §1

[23] = biological target: Man(a1-2)Man(a1-3)[Man(a1-2)Man(a1-6)]Man(a1-6)[Man(a1-2)Man(a1-2)Man(a1-3)]Man
Procedure, shortened: as §1

[24] = biological target: Man(a1-2)Man(a1-6)[Man(a1-3)]Man(a1-6)[Man(a1-2)Man(a1-2)Man(a1-3)]Man
Procedure, shortened: as §1

[25] = biological target: Man(a1-2)Man(a1-6)[Man(a1-3)]Man(a1-6)[Man(a1-2)Man(a1-2)Man(a1-3)]Man(b1-4)GlcNAc(b1-4)GlcNAc
Procedure, shortened: as §1

[26] = biological target: Man(a1-3)[Man(a1-6)]Man(a1-6)[Man(a1-2)Man(a1-3)]Man(b1-4)GlcNAc(b1-4)GlcNAc
Procedure, shortened: as §1

[27] = biological target: Neu5Ac(a2-3)Gal(b1-3)GalNAc
Procedure, shortened: as §1

[28] = biological target: Neu5Ac(a2-3)Gal(b1-3)[Fuc(a1-4)]GlcNAc
Procedure, shortened: as §1

[29] = biological target: Neu5Ac(a2-3)Gal(b1-3)[GlcNAc(b1-6)]GalNAc
Procedure, shortened: as §1

[30] = biological target: Neu5Ac(a2-3)Gal(b1-3)]Neu5Ac(a2-3)Gal(b1-4)]GlcNAc
Procedure, shortened: as §1

[31] = biological target: Neu5Ac(a2-3)Gal(b1-4)GlcNAc(b1-2)Man(a1-3)[GlcNAc(b1-4)][Neu5Ac(a2-3)Gal(b1-4)GlcNAc(b1-2)Man(a1-6)]Man(b1-4)GlcNAc(b1-4)GlcNAc
Procedure, shortened: as §1

[32] = biological target: Neu5Ac(a2-3)Gal6S(b1-4)[Fuc(a1-3)]GlcNAc
Procedure, shortened: as §1

Neu5Ac(a2-6)GalNAc = biological target: Neu5Ac(a2-6)GalNAc
Procedure, shortened: as §1

[33] = biological target: Neu5Ac(a2-6)GalNAc(b1-4)GlcNAc
Procedure, shortened: as §1

[34] = biological target: Neu5Ac(a2-8)Neu5Ac(a2-3)[GalNAc(b1-4)]Gal(b1-4)Glc
Procedure, shortened: as §1

[35] = biological target: Neu5Ac(a2-8)Neu5Gc(a2-3)Gal(b1-4)GlcNAc
Procedure, shortened: as §1

[36] = biological target: Neu5Gc(a2-8)Neu5Gc(a2-3)Gal(b1-4)GlcNAc(b1-3)Gal(b1-4)GlcNAc
Procedure, shortened: as §1

B1: Dectin2 (Homo sapiens), Q6EIG7 (protein)
chain: MMQEQQPQSTEKRGWLSLRLWSVAGISIALLSACFIVSCVVTYHFTYGETGKRLSELHSYHSSLTCFSEGTKVPAWGCCPASWKSFGSSCYFISSEEKVWSKSEQNCVEMGAHLVVFNTEAEQNFIVQQLNESFSYFLGLSDPQGNNNWQWIDKTPYEKNVRFWHLGEPNHSAEQCASIVFWKPTGWGWNDVICETRRNSICEMNKIYL
In the case of B1, the “glycan array binding signal (z-score)” value [1] is reported as -0.199, the “glycan array binding signal (z-score)” value [2] is reported as -0.182 and the “glycan array binding signal (z-score)” value (Fuc(a1-2)Gal(b1-4)Glc) is reported as -0.165. For the same binder, the “glycan array binding signal (z-score)” value [3] was 0.311, the “glycan array binding signal (z-score)” value [4] was -0.136 and the “glycan array binding signal (z-score)” value [5] was -0.1. The “glycan array binding signal (z-score)” value [6] was -0.122, the “glycan array binding signal (z-score)” value (Fuc(a1-4)GlcNAc) was -0.102 and the “glycan array binding signal (z-score)” value (Gal(b1-3)Gal) was -0.111. For the same binder, the “glycan array binding signal (z-score)” value [7] was 0.015, the “glycan array binding signal (z-score)” value [8] was 1.31 and the “glycan array binding signal (z-score)” value [9] was -0.15. The “glycan array binding signal (z-score)” value (Gal(b1-4)Glc6S) was -0.188, the “glycan array binding signal (z-score)” value [10] was 0.09 and the “glycan array binding signal (z-score)” value [11] was -0.17. For the same binder, the “glycan array binding signal (z-score)” value [12] was -0.086, the “glycan array binding signal (z-score)” value [13] was -0.186 and the “glycan array binding signal (z-score)” value [14] was -0.161. For the same binder, the “glycan array binding signal (z-score)” value [15] was -0.182, the “glycan array binding signal (z-score)” value [16] was -0.196 and the “glycan array binding signal (z-score)” value [17] was 1.3. The “glycan array binding signal (z-score)” value [18] was 1.29, the “glycan array binding signal (z-score)” value [19] was -0.14 and the “glycan array binding signal (z-score)” value [20] was 10.3. The “glycan array binding signal (z-score)” value [21] was 13.5, the “glycan array binding signal (z-score)” value (Man(a1-2)Man(a1-3)Man) was 4.35 and the “glycan array binding signal (z-score)” value [22] was 7.43. For the same binder, the “glycan array binding signal (z-score)” value [23] was 13.9, the “glycan array binding signal (z-score)” value [24] was 3.05 and the “glycan array binding signal (z-score)” value [25] was 1.38. For the same binder, the “glycan array binding signal (z-score)” value [26] was 1.16, the “glycan array binding signal (z-score)” value [27] was 0.09 and the “glycan array binding signal (z-score)” value [28] was -0.165. The “glycan array binding signal (z-score)” value [29] was -0.193, the “glycan array binding signal (z-score)” value [30] was -0.206 and the “glycan array binding signal (z-score)” value [31] was -0.193. The “glycan array binding signal (z-score)” value [32] was -0.193, the “glycan array binding signal (z-score)” value (Neu5Ac(a2-6)GalNAc) was -0.176 and the “glycan array binding signal (z-score)” value [33] was -0.192. For the same binder, the “glycan array binding signal (z-score)” value [34] was -0.177, the “glycan array binding signal (z-score)” value [35] was -0.21 and the “glycan array binding signal (z-score)” value [36] was -0.206.
